HPGD inh – qHTS Assay for Inhibitors of HPGD (15-Hydroxyprostaglandin Dehydrogenase); 15-hydroxyprostaglandin dehydrogenase [NAD(+)] (Homo sapiens), P15428; purified HPGD, NADH fluorescence kinetic, PGE2 substrate; Potency, µM, for inactives: at the top dose activity change, negative = inhibition, actives largely listed as inhibitors; 4.3% of 150,000 active; AID 894, 2007; active = well fitted inhibition curve with a large enough effect, not every such curve was filed as active; inconclusive = small, poorly fitted or top-dose-only effect, or another doubt; inactive = no such curve, though single readings can be large or run the other way; also: potency is read from the fitted curve at half-maximal effect; % is scaled to controls: 0 for no effect and ±100 for the full control effect
Target sequence (P15428 whole entry, looked up): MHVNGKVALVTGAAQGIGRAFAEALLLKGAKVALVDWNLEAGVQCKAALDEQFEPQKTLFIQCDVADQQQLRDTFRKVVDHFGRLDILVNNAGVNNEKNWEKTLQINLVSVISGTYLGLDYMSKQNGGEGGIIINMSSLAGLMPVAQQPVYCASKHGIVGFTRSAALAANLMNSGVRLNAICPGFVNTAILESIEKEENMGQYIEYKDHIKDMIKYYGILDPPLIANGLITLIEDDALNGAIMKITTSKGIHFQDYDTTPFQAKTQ
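20 nM HPGD preincubated 15 min at room temperature with compound in 50 mM Tris-HCl pH 8, 0.01% Tween 20. Started with 1 mM NAD+ and 30 uM prostaglandin E2; NADH fluorescence (360/450 nm) read 5 times over 30-s intervals, last minus first.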
IMPase Li cell – qHTS Assay for Identifying the Cell-Membrane Permeable IMPase Inhibitors: Potentiation with Lithium; AID 1457, 2008; CHO-M1 cells, IP1 TR-FRET (IP-One), carbachol + lithium; Potency, µM (series often up to 59.4 µM), without a hit: top-dose activity, negative = IMPase inhibition, usual class: inhibitors; 0.35% of 210,000 active;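 also: IP1 builds up when IMPase is blocked and the TR-FRET signal falls; potency is read from the fitted curve at half-maximal effect; plate controls were basal vehicle for no effect and high inhibitor control for full effect; nearly all actives have a fitted effect of over 50% in size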
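Lithium-sensitised IP1 accumulation assay; M1-expressing CHO cells treated 30 min at 37C with compound. Competitive antibody detection by time-resolved FRET followed a 10 min room-temperature lysis step.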
ALDH1A1 inh – qHTS Assay for Inhibitors of Aldehyde Dehydrogenase 1 (ALDH1A1); Purified ALDH1A1, NADH fluorescence, propionaldehyde substrate; Potency, µM (titrated, usually from 75.3 µM), for inactives: top-dose activity, negative = inhibition, hits mostly inhibitors; 7.3% of 220,000 active; AID 1030, 2008; active = well fitted inhibition curve with a large enough effect, not every such curve was filed as active; inconclusive = small, poorly fitted or top-dose-only effect, or another doubt; inactive = no such curve, though single readings can be large or run the other way;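 also: potency is read from the fitted curve at half-maximal effect; plate controls were no enzyme wells and a reference inhibitor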
Target sequence (P00352 whole entry, looked up): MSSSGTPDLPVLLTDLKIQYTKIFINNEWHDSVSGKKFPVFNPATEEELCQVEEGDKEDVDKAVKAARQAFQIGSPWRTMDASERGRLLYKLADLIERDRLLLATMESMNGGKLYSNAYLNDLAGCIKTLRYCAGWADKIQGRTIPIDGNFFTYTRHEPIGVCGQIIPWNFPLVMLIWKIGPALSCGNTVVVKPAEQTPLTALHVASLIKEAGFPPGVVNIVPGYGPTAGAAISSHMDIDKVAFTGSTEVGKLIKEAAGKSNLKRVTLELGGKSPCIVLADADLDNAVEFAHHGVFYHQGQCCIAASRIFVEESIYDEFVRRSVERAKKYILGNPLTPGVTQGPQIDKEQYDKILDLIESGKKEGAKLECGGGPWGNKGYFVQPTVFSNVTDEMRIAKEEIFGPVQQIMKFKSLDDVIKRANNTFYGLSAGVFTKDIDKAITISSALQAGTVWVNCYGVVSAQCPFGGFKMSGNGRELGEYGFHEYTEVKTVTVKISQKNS
HTT aggregate – qHTS Multiplex Assay to Identify Dual Action Probes in a Cell Model of Huntington: Aggregate Formation (GFP) | PC12 HttQ103-GFP aggregates, Acumen cytometry, 40 h | Potency, µM (series often up to 46.1 µM), inactives show at the highest dose activity change, negative = inhibition, actives largely listed as inhibitors | 1.1% of 220,000 active; also: potency is read from the fitted curve at half-maximal effect; % is scaled to controls: 0 for no effect and ±100 for the full control effect; nearly all actives have a fitted effect of over 60% in size
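Huntingtin Q103 exon 1–GFP aggregates in induced PC12 cells (100 nM tebufenozide) were quantified by cytometry from lysates, with compounds dosed in titration.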
IMPase inh – qHTS Assay for Identifying the Cell-Membrane Permeable IMPase Inhibitors | Inositol monophosphatase 1 (Rattus norvegicus), P97697 | CHO-M1 cells, IP1 accumulation, HTRF TR-FRET ratio | inhibition (IP1 accumulation), % at 46.1 µM | 120,000 tested, under 10 active; active = well fitted curve in the direction sought with a large enough effect in the signal ratio, not every such curve was filed as active; inconclusive = small, poorly fitted or top-dose-only effect, or a change in a side signal; inactive = no such curve, though single readings can be large or run the other way; the % refers to the signal ratio;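 also: cells stimulated with carbachol in lithium chloride buffer; plate controls were DMSO basal wells for no effect and reference inhibitor wells for full effect; higher means more IMPase inhibition seen as more IP1 and lower FRET ratio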
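Measured: the HTRF emission ratio (665/620 nm) plus the 620 nm donor channel, each fitted to the Hill equation to give AC50. Cells were CHO-M1 given compounds up to 46 uM and a 30 min carbachol stimulation at 37C.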
HTT ATP protect – qHTS Multiplex Assay to Identify Dual Action Probes in a Cell Model of Huntington: Cytoprotection (ATP). Potency, µM (top dose mostly 56.4 µM), without a hit: cytoprotection (ATP increase), usual class: activators. PC12 HTT-Q103 induced, cytoprotection, ATP luminescence, 40 h. 0.14% of 230,000 active; also: potency is read from the fitted curve at half-maximal effect; % of control where 0% means no effect; nearly all actives have a fitted effect of over 45% in size
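Cells were plated at 1500 per well in phenol red-free DMEM with 5% equine and 5% calf serum. Tebufenozide (100 nM final) and compounds were added, then ATPlite reagent, and luminescence was read.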
* = called active by the depositor; ? = inconclusive; / = no result given; [ ] = another dose, or the depositor's remark. In the library only some 9.4% were active in any assay of this set; here they are far more common. Unless noted, calls follow the shape of the dose curve; as a rule, active = well fitted curve in the direction sought with a large enough effect; inconclusive = small, poorly fitted or top-dose-only effect, or another doubt; inactive = no such curve, though single readings can be large; an effect the other way counts as inactive or inconclusive.

SMILES	HPGD inh	IMPase Li cell	ALDH1A1 inh	HTT aggregate	IMPase inh	HTT ATP protect
CCCOC(=O)c1ccc(N)cc1	/	/	/	10%	/	-32%
COc1cc(OC)c(C2=NOC(C(=O)N3CCc4ccccc4C3)C2)cc1Cl (centres undefined)	11µM*	24%[38.3 µM]	-12%	?	8	-23%[10 µM]
Cc1ccccc1N=C/C=C1/C=C(c2ccccc2)OC(C)(C)O1	-19%	11%	2.2µM*	-29%	/	32%[10 µM]
C(=Nc1cccc2c(N=Cc3ccco3)cccc12)c1ccco1	/	20%	?	?	/	/
Cc1cc(C)n(-c2nc3ccccc3nc2Nc2cccc(C)c2C)n1	/	/	/	/	10	/
Cc1ccc(C(=O)N/N=C/c2cc(C)n(-c3ccc(Br)cc3)c2C)cc1[N+](=O)[O-]	?	-12%[38.3 µM]	10µM*	16%	8	8%
O=C(CCc1nc(-c2ccccc2)no1)NC1CCCCC1	18µM*	18%[38.3 µM]	?	5%	0	-11%
O=C(/C=C/c1ccccc1Cl)NCc1ccccc1	-29%	7%[38.3 µM]	-10%	3%	-1	0%
CC(C)OC(=O)/C(C#N)=C/c1ccc(-c2ccc(Cl)c(Cl)c2)o1	/	/	/	/	-12	/
COc1ccc(C(=O)/C=C/Nc2cccc(O)c2)cc1	?	34%[38.3 µM]	11µM*	22%	-3	-54%
CN(c1ccccc1)S(=O)(=O)c1ccc(NC(=O)c2ccccc2)cc1	-26%	0%	-11%	?	/	/
CC(=O)N(C)C1=C(O)c2ccccc2C(=O)C1=O	-16%	-4%[38.3 µM]	?	-15%	-12	?
CCCCCCCCCCCCCCCC(=O)NCC(=O)O	-2%	-2%	-1%	/	/	/
Cc1nn(CC(=O)N2CCOCC2)c(=O)c2ccccc12	/	/	-2%	6%	8	0%
O=C1[C@H]2[C@H]3[C@H](O)[C@H](O)C/C(=N/OC[C@@H](O)COCc4ccco4)[C@@H]3CC[C@@H]2C(=O)N1c1cccc(Oc2ccccc2)c1	/	/	-9%[13.5 µM]	/	/	0%[10 µM]
CC1CCC(C(=O)O)NC1c1cccc(N2CCCC2=O)c1 (centres undefined)	/	/	14%[13.5 µM]	/	/	3%[10 µM]
CN=c1scc(-c2cccs2)n1/N=C/c1ccc(O)c(O)c1O	5µM*	15%	6.3µM*	?	0	-45%[10 µM]
COC(=O)C1=C(C)NC(=S)NC1c1ccc(-c2cccc(Cl)c2)o1 (centres undefined)	-28%	1%	2µM*	-8%	/	/
CN1CCN(CC(=O)Nc2ccc(Oc3ccccc3)cc2)CC1	-16%	15%[38.3 µM]	-8%	-15%	?	-16%
CCN(CC(=O)NC(c1ccccc1)c1ccccc1)Cc1nc2ccccc2c(=O)[nH]1	-18%	7%[38.3 µM]	18µM*	12%	2	-36%
Cn1cccc1C(=O)N1CCC2(CC1)CN(Cc1cc(C(F)(F)F)cc(C(F)(F)F)c1)C2	-2%	14%	2%	/	/	-31%
NNC(=O)c1nnn(-c2nonc2N)c1-c1cccs1	-6%	4%[38.3 µM]	11µM*	-12%	4	1%
Cc1ccccc1C(=O)NCC(=O)NNC(=S)NC(=O)c1ccccc1C	25µM*	-14%	-1%	-7%	/	/
COc1ccc(-n2cnc3cc(NS(=O)(=O)c4ccccc4)ccc32)cc1	11µM*	16%	?	?	9	14%[10 µM]
CCCCOc1ccc(CSc2nnc(C)n2N)cc1[N+](=O)[O-]	/	-3%	1%	-2%[9.22 µM]	/	24%[10 µM]
SMILES	HPGD inh	IMPase Li cell	ALDH1A1 inh	HTT aggregate	IMPase inh	HTT ATP protect
CCc1nnc(NS(=O)(=O)c2ccc(NC(=S)NC(=O)c3ccc(OC)c(OC)c3)cc2)s1	?	3%	7.9µM*	14%	/	-6%[10 µM]
COc1ccc(O[C@H]2C=C[C@@H](c3ccccc3)O[C@H]2CO/N=C2/[C@H]3O[C@@H]3[C@@H](O)[C@H]3[C@H]2CCn2c(=O)n(-c4ccccc4)c(=O)n23)cc1	/	/	?	/	/	-59%[10 µM]
CCOc1ccc(N/C(C)=C/C(=O)c2ccc(C)o2)cc1	-14%	10%[38.3 µM]	0%	-8%	-3	7%[10 µM]
O=C(c1nn(Cc2ccccc2)c(=O)c2ccccc12)N1CCc2ccccc2C1	-6%	15%[38.3 µM]	0.89µM*	-9%	13	-24%
COc1ccc(Br)cc1C(=O)NC(=S)Nc1ccc(Cl)c(C(=O)O)c1	/	4%	18µM*	-3%	/	16%
O=C(CSc1nnc(CNC(=O)c2c(F)cccc2Cl)o1)Nc1ccccc1F	/	/	/	/	13	/
c1ccc(CN2CCOCC2)cc1	-5%	17%[38.3 µM]	6%	12%	8	22%
c1cncc(-c2nnc(SCc3cccc4ccccc34)o2)c1	25µM*	8%[38.3 µM]	-3%	10%	-1	2%
CCOc1cc(/C=C2/C(=O)ON=C2C)ccc1OCc1ccccc1F	1.6µM*	26%[38.3 µM]	5µM*	12%	-1	-19%
Cc1ccccc1-n1c(SCC(=O)c2cc(C)n(C)c2C)nnc1-c1cccnc1	25µM*	28%[38.3 µM]	?	12%	5	-3%[10 µM]
COc1ccc(CC(=O)c2ccc(O)cc2O)cc1	25µM*	19%	?	-3%[9.22 µM]	/	-189%
O=C(CSc1nnc2scc(-c3ccc(Cl)cc3)n12)Nc1ccc(F)cc1	/	/	/	/	-5	/
CN(C)C(=S)c1ccc(N(C)C)cc1	/	22%	0.79µM*	26%	/	-20%
Cc1cc(O)cc(O)c1C(=O)OC1(C)C(=O)C=C2C=C(/C=C/C(=O)O)OC=C2C1=O (centres undefined)	-17%	5%	?	/	/	?
CCN1c2ccccc2N(C)C1(C)c1ccccc1 (centres undefined)	-7%	14%	-7%	13µM*	12	16%[10 µM]
COC(=O)[C@@H]1C[C@H]1[C@@H](NC(=O)c1ccc(Br)cc1)c1ccccc1	-2%	2%	-3%	/	/	-35%
COc1ccc(S(=O)(=O)N(C)c2ccc(C(=O)NCCC(C)C)cc2)cc1	2µM*	22%[38.3 µM]	-16%	-7%	-4	-17%
CC1(C)Cc2ccccc2-c2nnnn21	-8%	23%[38.3 µM]	11µM*	-8%	2	3%
CCN(CC)S(=O)(=O)c1cccc(C(=O)N2CCCCC2)c1	-9%	4%[38.3 µM]	-2%	-3%	-12	8%[0.074 µM]
Cc1cc(C)nc(NS(=O)(=O)c2ccc(NC(=O)Cn3c(=O)oc4ccccc43)cc2)n1	-12%	-10%[38.3 µM]	-10%	-7%	1	-9%
